D1 potentiator – Potentiators of Human D1 Dopamine Receptor: qHTS; D(1A) dopamine receptor (Homo sapiens), P21728; HEK293 TREx D1 cells, calcium flux, dopamine EC20 potentiation; potentiation, % at 10 µM; 360,000 compounds, 0.036% hits; AID 504651, 2011; in the data active = potentiation above about 30%; note: 0% is about no effect
D1 ag – Allosteric Agonists of the Human D1 Dopamine Receptor: qHTS. 360,000 compounds, 1% hits. AID 504660, 2011. activation, % at 2 µM. HEK293 T-REx D1 cells, calcium flux, agonist mode. D(1A) dopamine receptor (Homo sapiens), P21728; note: 0% is about no effect
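Inducible HEK293 T-REx D1 cells, force-coupled to calcium signalling, were plated at 4000 cells/well with tetracycline and held overnight at 30 C. After no-wash calcium dye loading, compound-evoked calcium rise over 180 s flagged agonists.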
TRHR enhancer – qHTS for Small Molecule Agonists and Allosteric Enhancers of Human TRH Receptor: Primary Screen for Enhancers. Thyrotropin-releasing hormone receptor (Homo sapiens), P34981. AID 493056, 2011. enhancement, % at 2 µM. TRHR cells, fluo-8 calcium fluorescence, EC20 TRH enhancement. 360,000 compounds, 0.66% hits; in the data active = enhancement above about 30%; note: 0% is about no effect
Target sequence (P34981 whole entry, looked up): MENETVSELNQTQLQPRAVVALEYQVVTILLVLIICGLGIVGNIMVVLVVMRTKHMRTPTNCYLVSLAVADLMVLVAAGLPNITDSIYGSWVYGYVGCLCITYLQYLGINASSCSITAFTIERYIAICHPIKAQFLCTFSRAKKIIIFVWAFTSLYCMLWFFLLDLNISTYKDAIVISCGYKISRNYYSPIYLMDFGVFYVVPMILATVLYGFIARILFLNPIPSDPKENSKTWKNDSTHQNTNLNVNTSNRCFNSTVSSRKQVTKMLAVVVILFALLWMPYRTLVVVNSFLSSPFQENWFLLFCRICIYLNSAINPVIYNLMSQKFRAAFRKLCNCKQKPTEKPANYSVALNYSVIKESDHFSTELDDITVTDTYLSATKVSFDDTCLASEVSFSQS
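Enhancer read-out: after compound pinning and an initial kinetic agonist-mode read, an EC20 of TRH (10 nM final) was injected and fluo-8 calcium signal (Ex 480/Em 530) followed at 1 s/cycle for 100 cycles in TRHR-expressing cells.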
TRHR ag – qHTS for Small Molecule Agonists and Allosteric Enhancers of Human TRH Receptor: Primary Screen for Agonists | Thyrotropin-releasing hormone receptor (Homo sapiens), P34981 | 360,000 compounds, 0.18% hits | activation, % at 2 µM | TRHR cells, calcium flux fluo-8, FDSS agonist mode; note: 0% is about no effect
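In this calcium-flux screen, cells bearing human TRHR are dye-loaded with fluo-8, baselined for 10 cycles, then exposed to library compounds; positive kinetic calcium responses during the agonist phase mark hits, with TRH as control.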
D1 antag – Antagonist of Human D 1 Dopamine Receptor: qHTS. HEK293 TREx D1 cells, calcium flux, dopamine EC80; hits give low values. activity change, negative = inhibition, % at 10 µM. D(1A) dopamine receptor (Homo sapiens), P21728. 360,000 compounds, 3.2% hits; in the data active = activity change below about -30%; note: % is set by controls: 0 for no effect and ±100 for the full control effect
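Tetracycline-induced HEK293 Trex D1 cells, force-coupled to calcium, dye-loaded; compounds added and read 180 s, then EC80 dopamine added and calcium flux tracked kinetically another 180 s.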
The depositor's hits bear a star. The list is not random: actives were taken first. Their share in the collection is about 4.6%. Cut-off read from the data, not from the text of the source, unless noted: active = activation above about 30%; inactive = the rest.

SMILES | D1 potentiator | D1 ag | TRHR enhancer | TRHR ag | D1 antag
CCCCN(CC)S(=O)(=O)c1ccc(C(=O)Nc2nnc(-c3cccs3)o2)cc1 | -8 | 40* | 3 | 0 | -12
CCOC(=O)C1CCC(CN(Cc2c(Cl)cccc2Cl)S(=O)(=O)c2ccc(Cl)cc2)CC1 (stereo unspecified) | -2 | 5 | 2 | 1 | 11
Fc1ccccc1N1CCN(CCCc2ccccc2)CC1 | -9 | 3 | -2 | 0 | -63*
COc1ccc(NS(=O)(=O)c2c(C)[nH]c(C)c2C(=O)N2CCCCC2)cc1Cl | -5 | 14 | -5 | 0 | 2
Cc1cc2c(cc1S(=O)(=O)N(CCO)Cc1ccccc1)OCC(=O)N2 | -4 | 3 | 1 | 0 | 6
Cc1ccccc1NC(=O)C1CCN(S(=O)(=O)c2c(C)noc2/C=C/c2ccco2)CC1 | 5 | 0 | -8 | 0 | -33*
Cc1ccc(-c2cnc(SCCNC(=O)c3ccco3)[nH]2)cc1 | -4 | 4 | 31* | 0 | -9
Fc1ccccc1SCc1nnc(-c2ccccc2Br)o1 | -15 | 7 | 7 | -1 | -66*
CCOc1ccc(-n2c(C)cc(/C=N/Nc3nc(C)cc(=O)[nH]3)c2C)cc1 | -4 | 3 | 3 | -1 | -35*
O=C(CCN1CCN(c2ccc(F)cc2)CC1)Nc1ccccc1F | 5 | 3 | 1 | 0 | 7
COc1ccc(-c2ccc(CCC(=O)O)n2CC(=O)Nc2cccc(C(F)(F)F)c2)cc1 | -2 | 1 | 0 | 0 | 1
CCC(=O)N1N=C(c2ccc(C)cc2)CC1c1ccco1 (stereo unspecified) | -3 | 3 | 3 | -2 | -37*
COc1cc(-c2nnc(-c3cccnc3)o2)cc(OC)c1OC | -11 | 1 | 0 | 1 | -88*
Cc1ccc(NC(=O)C2CC(=O)N(Cc3ccccc3)C2)nc1 (stereo unspecified) | 2 | 2 | 1 | 0 | -4
COc1cccc(C(=O)Nc2ccccc2C(=O)OCc2cc(=O)n3nc(C4CC4)sc3n2)c1 | 0 | 0 | 4 | 0 | -1
CN(C)S(=O)(=O)c1ccc2c(c1)/C(=C/c1cc3c([nH]1)CCCC3)C(=O)N2 | 0 | 171* | -2 | 69* | -28
O=C(NCc1ccco1)c1ccc([N+](=O)[O-])o1 | 6 | 5 | 69* | 0 | -1
Cc1cc(NC(=O)CSCC(=O)N(C)Cc2cccc(Cl)c2)no1 | -11 | 3 | -2 | 0 | -18
Cc1cc(NC(=O)C(=O)NCc2cccc(Cl)c2)no1 | 2 | 5 | 1 | 0 | -33*
CN1CCN(CCCNC(=O)Cn2ncc3c4ccccc4n(C)c3c2=O)CC1 | 3 | 2 | -4 | 1 | -3
CCCc1cc(=O)[nH]c(-n2[nH]c3c(c2=O)CCCC3)n1 | 1 | 67* | 0 | 0 | -6
CC(NC(=O)Nc1ccc(Cl)c(Cl)c1)C(c1ccccc1)N1CCOCC1 (stereo unspecified) | 9 | 158* | 9 | -2 | 41
CC(=O)Nc1ccc2[nH]c3ccccc3c2c1 | 1 | -2 | -2 | 0 | 5
COc1ccc(-n2c(=O)c3ccc(C(=O)NCc4ccc(C)cc4)cc3n(CC(=O)Nc3cccc(F)c3)c2=O)cc1 | -2 | 8 | 7 | 1 | 28
Cc1ccc(NC(=O)N2CCC(CN3CCCC3)CC2)c(C)c1 | 4 | -1 | 9 | 0 | 15
CCN(CC)CCNC(=O)c1ccc(NC(=O)c2cc(-c3ccco3)nc3ccccc23)cc1 | 1 | 2 | -5 | 1 | -40*
COC(=O)c1ccccc1Oc1ccc(NC(=O)c2ccco2)cc1 | -6 | 3 | 3 | 0 | -37*
COC(=O)CN1C(=O)CSc2ccc(S(=O)(=O)N3CCOCC3)cc21 | 0 | -1 | -5 | 0 | 8
CCN(CC)CCCNC(=O)c1cn(CC)c2ccc(S(=O)(=O)N(C)C3CCCCC3)cc2c1=O | 0 | 2 | 4 | 0 | 15
